This is a sample that favours compounds with a hit; in the whole collection about 9.3% have one here.
FMDV antiviral: High Throughput Screening for Foot and Mouth Disease Virus Antivirals | FMDV antiviral cell-based qHTS | Potency, µM (top dose mostly 57.9 µM), usual class: inhibitors | actives 1.2% (n = 410,000) | AID 1159524, 2015; calls by dose curve; tested in HEK293T cells; also: read-out not given here; nearly all actives have a fitted effect of over 45% in size
HCMV inh: qHTS Assay for inhibitors of the human cytomegalovirus (HCMV); HFF cells, HCMV-luciferase reporter, 72 h; active compounds read low; activity change, negative = inhibition, % at 57.5 µM; actives 4.5% (n = 410,000); in the data active = activity change below about -60%; inconclusive = no clear call, values can overlap the other calls; inactive = above about -39%
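Two-dose cell screen: HFF monolayers treated with compounds and infected with luciferase-expressing HCMV at 1 PFU/cell, 72 h at 37C, then lysed for luciferase measurement.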
VACV Venus inh: qHTS for Stage-Specific Inhibitors of Vaccinia Orthopoxvirus: Venus Reporter Primary qHTS; Vaccinia virus Venus reporter expression, fluorescence; Potency, µM (doses to about 36.5 µM), actives largely listed as inhibitors; actives 0.46% (n = 330,000); calls by dose curve; tested in A549 cells; also: nearly all actives have a fitted effect of over 30% in size
HCV inh: qHTS Assay for Inhibitors of Hepatitis C Virus (HCV); Potency, µM (titrated, usually from 41.8 µM), hits mostly inhibitors; Huh7.5.1 HCVcc-Cre infection, luciferase reporter, 44 h; AID 651820, 2012; actives 3.4% (n = 340,000)
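Antiviral activity was scored by luciferase reporter output from cells infected with HCVcc-Cre (~0.5 moi) in presence of compound, 44 h infection period, cells seeded 1,000/well 4 h prior.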
Sm TGR block: qHTS Assay for the Inhibitors of Schistosoma Mansoni Peroxiredoxins | Schistosoma mansoni thioredoxin glutathione reductase (TGR), Q962Y6 | purified TGR, DTNB reduction, TNB absorbance 405 nm | Potency, µM (top dose mostly 114 µM), hits mostly inhibitors | actives 3% (n = 360,000) | AID 485364, 2010; also: nearly all actives have a fitted effect of over 60% in size
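Kinetic colorimetric format: TGR-catalysed, NADPH-driven DTNB reduction monitored via TNB absorbance. Enzyme dispensed at 20 nM; compound exposure 15 min at room temperature before reaction start.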
Vaccinia mCherry: qHTS for Stage-Specific Inhibitors of Vaccinia Orthopoxvirus: mCherry Reporter Primary qHTS | Vaccinia virus mCherry reporter infection, fluorescence | Potency, µM (series often up to 36.5 µM), hits mostly inhibitors | actives 0.63% (n = 310,000) | AID 720579, 2013; calls by dose curve; tested in A549 cells; also: nearly all actives have a fitted effect of over 35% in size
HCV confirm: qHTS Assay for Inhibitors of Hepatitis C Virus (HCV): Confirmation Assay for Cherry-picked Compounds | shares compounds with HCV inh | actives 78% (n = 640) | Potency, µM (doses to about 41.8 µM), most hits filed as inhibitors | HCVcc-Cre infectious virus cell assay, luciferase, inhibition; also: nearly all actives have a fitted effect of over 80% in size
HCV cytotox: qHTS Assay for Inhibitors of Hepatitis C Virus (HCV): Cytotoxicity Counterscreen for Cherry-picked Compounds; actives 22% (n = 640); Potency, µM (highest dose often 41.8 µM), usual class: inhibitors; shares compounds with HCV inh; HCV host cell line cytotoxicity counterscreen;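 also: 44 h compound exposure; nearly all actives have a fitted effect of over 55% in size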
Each line names hits and unclear results; the compound was inactive in the other large screens (follow-up assays come after a bar, where shown); ! = not confirmed by another sample. Unless noted, calls follow the shape of the dose curve; as a rule, active = well fitted curve in the direction sought with a large enough effect; inconclusive = small, poorly fitted or top-dose-only effect, or another doubt; inactive = no such curve, though single readings can be large; an effect the other way counts as inactive or inconclusive.

CCOc1ccccc1NC(=O)Cn1nnc(C(=O)NCc2ccco2)c1N	HCMV inh -90, VACV Venus inh inconclusive, Vaccinia mCherry inconclusive
CC[C@H](C)[C@@H](CNC)NC[C@@H](Cc1ccc(O)cc1)NCC(C)(C)C	HCV inh inconclusive, Vaccinia mCherry inconclusive
COc1ccc(Cl)cc1N(CC(=O)NCCSCc1ccccc1)S(C)(=O)=O	FMDV antiviral inconclusive, HCMV inh inconclusive
Cc1cccc(Cn2c(O)c(N=NC(=S)Nc3ccccc3F)c3ccccc32)c1	HCV inh 4µM (no result: VACV Venus inh, Vaccinia mCherry) | HCV confirm 7.9µM | HCV cytotox inconclusive
CCn1c(SC)nnc1-c1sc2cc(Cl)ccc2c1Cl	HCMV inh inconclusive, HCV inh 5.62µM (no result: Vaccinia mCherry) | HCV confirm inactive | HCV cytotox inactive
Cn1c2nc3ccccc3c-2nc2ccccc21	none (no result: HCV inh, Sm TGR block)
CCOC(=O)c1cc2c(=O)n3ccccc3nc2n(CCCOC)c1=NC(=O)C(C)(C)C	HCV inh inconclusive | HCV confirm inconclusive | HCV cytotox inactive
CC(=O)Nc1ccc(-c2csc(N/N=C(/C)c3ccccc3)n2)cc1	FMDV antiviral inconclusive, HCV inh 1.26µM | HCV confirm 6.28µM | HCV cytotox inactive
Fc1ccccc1-n1[nH]nnc1=S	none (no result: VACV Venus inh, Vaccinia mCherry)
CN1CCN(/N=C/c2ccc(Cl)c(Cl)c2)CC1	HCV inh inconclusive | HCV confirm inconclusive | HCV cytotox inactive
CCOC(=O)c1c(C)nc2c3ccccc3ccn12	HCV inh 7.08µM | HCV confirm inactive | HCV cytotox inactive
COC(=O)c1onc(-c2ccccc2)c1C(=O)OC	none (no result: Vaccinia mCherry)
CCCCCCCCn1ccc(=N)cc1	FMDV antiviral inconclusive, HCMV inh inconclusive, HCV inh 0.89µM | HCV confirm 1.8µM | HCV cytotox 2.2µM
COc1ccc(C2CC(=O)C3=C(C2)Nc2ncnn2C3c2ccccc2C)c(OC)c1 (stereo not drawn)	FMDV antiviral inconclusive, HCV inh 3.55µM (no result: VACV Venus inh, Vaccinia mCherry) | HCV confirm 7.05µM | HCV cytotox inactive
COc1ccc([N+](=O)[O-])cc1NC(=O)c1ccco1	HCV inh inconclusive | HCV confirm inconclusive | HCV cytotox inactive
COc1ccc(Br)cc1[C@H]1[C@@H]2C=CCC[C@@]2(C)C(=O)N1Cc1ccccc1	FMDV antiviral inconclusive
COc1cc(NC(=O)Cn2c(=O)n(CC3CCC(C(=O)NCCc4ccccc4)CC3)c(=O)c3ccccc32)cc(OC)c1 (stereo not drawn)	none (no result: HCV inh)
COc1ccc(NC(=S)Nc2cccnc2)c(OC)c1	Sm TGR block inconclusive
Oc1ccc(CN2CCN(c3ccccc3)CC2)c2cccnc12	HCV inh 7.94µM, Sm TGR block 1.41µM (no result: HCMV inh) | HCV confirm 7.05µM | HCV cytotox 22.3µM
CCCCCCn1c(/C=C/c2ccccc2)nc2ccccc21	none (no result: HCV inh)
O=[N+]([O-])c1ccc(CC(Cl)c2ccccn2)cc1 (stereo not drawn)	none (no result: Sm TGR block)
Cc1cc(C)nc(NCC(O)CNc2ccccc2Cl)n1 (stereo not drawn)	FMDV antiviral inconclusive, HCV inh inconclusive | HCV confirm 28µM | HCV cytotox inactive
Cc1cc(N2CCN(Cc3nc(-c4ccc(Cl)cc4)oc3C)CC2)cc(C)n1	HCMV inh inconclusive, VACV Venus inh inconclusive, HCV inh 2.2µM | HCV confirm 10µM | HCV cytotox inconclusive
NC(=S)Nn1c(CCC(=O)O)ccc1-c1ccccc1	none
CN(C)CC/C=C1/c2ccc(F)cc2Sc2ccc(Cl)cc21	HCV inh 8.9µM (no result: Sm TGR block) | HCV confirm 14µM | HCV cytotox inactive
Cc1cc(OCC(=O)N2CCC(C(N)=O)CC2)c2c3c(c(=O)oc2c1)CCCC3	none
C/C(=N\NC(=O)C(C)n1nc(C)c([N+](=O)[O-])c1C)c1ccccc1O (stereo not drawn)	HCMV inh -100.7, VACV Venus inh inconclusive, HCV inh 2.51µM, Vaccinia mCherry inconclusive | HCV confirm 7.91µM | HCV cytotox inconclusive
Cc1ccc2ncccc2c1NS(=O)(=O)c1ccccc1	none
CSc1ccc(NC(=O)Nc2cccn(Cc3ccccc3F)c2=O)cc1	HCMV inh -81.2, VACV Venus inh inconclusive, HCV inh 3.55µM, Vaccinia mCherry inconclusive | HCV confirm 8.87µM | HCV cytotox inactive
O=S(=O)(NC1CCCCC1)c1ccc(-c2csnn2)s1	none
CCOC(=O)/C(C#N)=C/C1=C(N2CCOCC2)CC(C)(C)OC1	Sm TGR block 28µM
COc1ccccc1NC(=O)c1ccc(NC(=O)COC(=O)c2ccc(O)cc2)cc1	HCV inh inconclusive (no result: VACV Venus inh, Vaccinia mCherry) | HCV confirm inconclusive | HCV cytotox inconclusive
COc1ccc(C2=NOC(C(=O)NCCCN3CCOCC3)C2)cc1 (stereo not drawn)	none (no result: VACV Venus inh, Vaccinia mCherry)
COc1cc(OC)c(C2SCCN2S(=O)(=O)c2ccc(F)cc2)cc1OC (stereo not drawn)	none
CCCCSCCCNC(=O)C1CCN(Cc2nc(-c3cccc(Br)c3)oc2C)CC1	none (no result: HCV inh)
CCN(CC(=O)Nc1c(F)cccc1F)C(=O)c1cc(S(=O)(=O)N(CC)CC)ccc1N1CCCCC1	none
O=C(CCC(=O)NNC(=O)COc1ccc(Br)cc1)NCc1ccccc1	none (no result: Sm TGR block)
COc1ccc(S(=O)(=O)N[C@@H](C)C(=O)OCC(=O)Nc2cc3oc4ccccc4c3cc2OC)cc1	HCV inh 6.31µM | HCV confirm 22.3µM | HCV cytotox inactive
O=C(Cc1ccc([N+](=O)[O-])cc1)N1CCCCCC1	none
COC(=O)c1cc2ccsc2n1CC(=O)Nc1cc(Cl)ccc1OC	HCMV inh -96.5, VACV Venus inh inconclusive, HCV inh 3.16µM, Vaccinia mCherry inconclusive (no result: FMDV antiviral) | HCV confirm 7.91µM | HCV cytotox 14.1µM
O=C1C2ON(c3ccccc3)C(c3ccccc3F)C2C(=O)N1c1ccccc1 (stereo not drawn)	none (no result: Vaccinia mCherry)
COc1ccc(NC(=O)Nc2cccc(Cl)c2Cl)c(OC)n1	HCMV inh -70.0, HCV inh 2.82µM | HCV confirm inconclusive | HCV cytotox inactive
N/C(=N\OC(=O)CC1CCCCC1)c1cccc(Br)c1	none (no result: VACV Venus inh, Vaccinia mCherry)
O=c1[nH]c(=O)n(Cc2ccco2)c(O)c1/C=N/N1CCCCCC1	none
Cc1ccc(S(=O)(=O)N(C)C)cc1-n1c(SCC(=O)Nc2ccc(F)cc2Cl)nc2ccccc2c1=O	HCV inh 1.26µM | HCV confirm 14.1µM | HCV cytotox inactive
